Measurements reported in PubChem BioAssay (Tox21).
Results filed as inconclusive are left out. Calls of active or inactive are those of the source. Unless noted, calls follow the shape of the dose curve; as a rule, active = well fitted curve in the direction sought with a large enough effect in the repeat runs; inconclusive = weak or mixed curves; inactive = no such curve, though single readings can be large; an effect the other way counts as inactive or inconclusive.

Columns and labels:
[1] = qHTS assay for small molecule agonists of the p53 signaling pathway (AID 651631; calls by dose curve; also: nearly all actives have a fitted effect of over 15% in size)
In short: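 Stably transfected HCT-116 cells (beta-lactamase behind p53 response elements) get compounds after a 5 h settling period; 16 h later at 37 °C, FRET substrate is loaded and fluorescence read after 2 h.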

[2] = qHTS assay for small molecules that induce genotoxicity in human embryonic kidney cells expressing luciferase-tagged ATAD5 (AID 651632); also: nearly all actives have a fitted effect of over 15% in size
In short: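 Cells were seeded at 2,000 per well, dosed with compound, and incubated 16 hr at 37C in 5% CO2. Luciferase activity was then quantified after a 30 min room-temperature incubation with Amplite.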

[3] = qHTS assay for small molecule agonists of the p53 signaling pathway - cell viability (AID 651633; calls by dose curve;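 also: p53RE-bla HCT reporter cells with a stable beta-lactamase p53 reporter; series mostly up to about 83 µM; nearly all actives have a fitted effect of over 30% in size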)
In short: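 Viability counter-read: CellTiter-Glo luminescence (30 min, room temperature) in the same p53RE-bla plates. These plates had been exposed to compounds for 16 h at 37 C.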

[4] = qHTS assay for small molecules that induce genotoxicity in human embryonic kidney cells expressing luciferase-tagged ATAD5 - cell viability (AID 651634; calls by dose curve; also: nearly all actives have a fitted effect of over 25% in size)
In short: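 Cells (HEK293T, luciferase-tagged ATAD5) are seeded at 2,000 per well, dosed with compound or DMSO vehicle, and incubated 15.5 hr at 37C and 5% CO2. CellTiter-Fluor is added for 30 min before fluorescence is measured.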

[5] = qHTS assay for small molecule disruptors of the mitochondrial membrane potential - cell viability (AID 720634; calls by dose curve;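 also: human HepG2 liver cancer cells; series mostly up to about 83 µM; nearly all actives have a fitted effect of over 20% in size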)
In short: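 Cytotoxicity was measured by ATP quantitation in HepG2 wells that had first been treated with compound for 1 hr and stained with m-MPI dye; CellTiter-Glo incubation was 30 min at room temperature.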

[6] = qHTS assay for small molecule disruptors of the mitochondrial membrane potential (AID 720635)
In short: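 Mitochondrial membrane potential tracked with Mito-MPS dye, red aggregates (ex 540/em 590 nm) against green monomers (ex 490/em 535 nm). Compound treatment 1 hr at 37C, dye 30 min in HepG2.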

[7] = qHTS assay to test for compound auto fluorescence at 590 nm (red) in HepG2 cells (AID 720674)
In short: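 Red autofluorescence (Ex/Em 540/590 nm, Rose Bengal sodium equivalents) was measured in HepG2 cells, 2,000 per well in MEM plus 10% FBS, plated overnight at 37 C. Readings were taken 1 hr after adding 23 nL compound or DMSO, at 37 C and 5% CO2.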

[8] = qHTS assay to test for compound auto fluorescence at 535 nm (green) in HepG2 cells (AID 720675)
[9] = qHTS assay to test for compound auto fluorescence at 460 nm (blue) in HEK293 cells (AID 720678)
In short: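 Auto fluorescence in the blue band was quantified as triamterene equivalency. HEK293 cells were seeded at 2,000/well, dosed after a 4-5 hr attachment, and kept overnight at 37C before the 405/460 nm reading.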

[10] = qHTS assay to test for compound auto fluorescence at 590 nm (red) in HEK293 cells (AID 720679)
In short: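 Autofluorescence equivalency to Rose Bengal sodium, 540/590nm, in HEK293 cells exposed overnight to 23 nL compound per well.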
% is scaled to controls: 0 for no effect and ±100 for the full control effect.

COc1ccc(C2CNC(=O)C2)cc1OC1CCCC1 (stereo not given)
inactive: outcome [1] | Potency [2] | outcome [3] | Potency [4] | outcome [5] | Potency [6] | fluorescence, relative to Rose Bengal [7] -0.195% [at 18.6 µM] | fluorescence, % of fluorescein control [8] 0.104% [at 18.6 µM] | fluorescence, % of triamterene [9] 0.004% [at 18.6 µM] | fluorescence, % of fluorescent control [10] -0.255% [at 18.6 µM]

O=S(=O)(O)CCN1CCN(CCO)CC1
inactive: outcome [1] | Potency [2] | outcome [3] | Potency [4] | outcome [5] | Potency [6] | outcome [7] | outcome [8] | outcome [9] | outcome [10]

C[C@@H]1O[C@@H](O[C@@H]2[C@@H](O)[C@H](OCCc3ccc(O)c(O)c3)O[C@H](CO[C@@H]3O[C@H](CO)[C@@H](O)[C@H](O)[C@H]3O)[C@H]2OC(=O)/C=C/c2ccc(O)c(O)c2)[C@H](O)[C@H](O)[C@H]1O
inactive: outcome [1] | Potency [2] | outcome [3] | Potency [4] | outcome [5] | Potency [6] | outcome [7] | outcome [8] | outcome [9] | outcome [10]

CC(C)C[C@H](NC(=O)CNC(=O)[C@H](Cc1ccc(O)cc1)NC(=O)[C@H](CO)NC(=O)[C@H](Cc1c[nH]c2ccccc12)NC(=O)[C@H](Cc1cnc[nH]1)NC(=O)[C@@H]1CCC(=O)N1)C(=O)N[C@@H](CCCN=C(N)N)C(=O)N1CCC[C@H]1C(=O)NCC(N)=O (stereo in doubt)
inactive: outcome [1] | Potency [2] | outcome [3] | Potency [4] | outcome [5] | Potency [6] | outcome [7] | outcome [8] | outcome [9] | outcome [10]

O=C(OCC1(COC(=O)c2cccnc2)CCCC(COC(=O)c2cccnc2)(COC(=O)c2cccnc2)C1O)c1cccnc1
inactive: outcome [1] | Potency [2] | outcome [3] | Potency [4] | outcome [5] | Potency [6] | outcome [7] | outcome [8] | outcome [9] | outcome [10]

O=C(NCCN1CCOCC1)c1ccc(Cl)cc1
inactive: outcome [1] | Potency [2] | outcome [3] | Potency [4] | outcome [5] | Potency [6] | outcome [7] | outcome [8] | outcome [9] | outcome [10]

CCCCCCCCOS(=O)(=O)O
inactive: outcome [1] | Potency [2] | outcome [3] | Potency [4] | outcome [5] | Potency [6] | outcome [7] | outcome [8] | outcome [9] | outcome [10]

CCOC(=O)c1ccc(OC(=O)CCCCCN=C(N)N)cc1
inactive: outcome [1] | Potency [2] | outcome [3] | Potency [4] | outcome [5] | Potency [6] | fluorescence, relative to Rose Bengal [7] -0.309% [at 18.6 µM] | fluorescence, % of fluorescein control [8] 0.0329% [at 18.6 µM] | fluorescence, % of triamterene [9] -0.0421% [at 18.6 µM] | fluorescence, % of fluorescent control [10] 0.895% [at 18.6 µM]

CN1CCN(CC(=O)N2c3ccccc3C(=O)Nc3cccnc32)CC1
inactive: outcome [1] | Potency [2] | outcome [3] | Potency [4] | outcome [5] | Potency [6] | outcome [7] | outcome [8] | outcome [9] | outcome [10]

CCCCNc1ccc(C(=O)OCCN(C)C)cc1
inactive: outcome [1] | Potency [2] | outcome [3] | Potency [4] | outcome [5] | Potency [6] | fluorescence, relative to Rose Bengal [7] -0.178% [at 18.6 µM] | fluorescence, % of fluorescein control [8] -0.0004% [at 18.6 µM] | fluorescence, % of triamterene [9] 0.259% [at 18.6 µM] | fluorescence, % of fluorescent control [10] 0.151% [at 18.6 µM]

O=C1O[C@@H]2[C@@H](O)[C@H](O)O[C@@H]2[C@H]1O
inactive: outcome [1] | Potency [2] | outcome [3] | Potency [4] | outcome [5] | Potency [6] | outcome [7] | outcome [8] | outcome [9] | outcome [10]

Cc1ccsc1/C=C/C1=NCCCN1C
inactive: outcome [1] | Potency [2] | outcome [3] | Potency [4] | outcome [5] | Potency [6] | fluorescence, relative to Rose Bengal [7] 0.162% [at 18.6 µM] | fluorescence, % of fluorescein control [8] 0.0988% [at 18.6 µM] | fluorescence, % of triamterene [9] -0.421% [at 18.6 µM] | fluorescence, % of fluorescent control [10] -1.08% [at 18.6 µM]

C=C(C)C1CCC(C)(O)CC1 (stereo not given)
inactive: outcome [1] | Potency [2] | outcome [3] | Potency [4] | outcome [5] | Potency [6] | outcome [7] | outcome [8] | outcome [9] | outcome [10]

C=C(C)C(=O)OCCNC(C)(C)C
inactive: outcome [1] | Potency [2] | outcome [3] | Potency [4] | outcome [5] | Potency [6] | outcome [7] | outcome [8] | outcome [9] | outcome [10]

C=Cc1ccccn1
inactive: outcome [1] | Potency [2] | outcome [3] | Potency [4] | outcome [5] | Potency [6] | outcome [7] | outcome [8] | outcome [9] | outcome [10]

ClCCCl
inactive: outcome [1] | Potency [2] | outcome [3] | Potency [4] | outcome [5] | Potency [6] | outcome [7] | outcome [8] | outcome [9] | outcome [10]

Nc1ccc(S(=O)(=O)Nc2ccc(Cl)nn2)cc1
inactive: outcome [1] | Potency [2] | outcome [3] | Potency [4] | outcome [5] | Potency [6] | outcome [7] | outcome [8] | outcome [9] | outcome [10]

O=C(OCc1ccccc1)C(=O)OCc1ccccc1
inactive: outcome [1] | Potency [2] | outcome [3] | Potency [4] | outcome [5] | Potency [6] | outcome [7] | outcome [8] | outcome [9] | outcome [10]

COc1ccc(S(=O)(=O)N2c3ccc(Cl)cc3[C@@](O)(c3ccccc3Cl)[C@H]2C(=O)N2CCC[C@@H]2C(N)=O)cc1OC
inactive: outcome [1] | Potency [2] | outcome [3] | Potency [4] | outcome [5] | Potency [6] | outcome [7] | outcome [8] | outcome [9] | outcome [10]

CCN1CCc2nc(N)oc2CC1
inactive: outcome [1] | Potency [2] | outcome [3] | Potency [4] | outcome [5] | Potency [6] | outcome [7] | outcome [8] | outcome [9] | outcome [10]

CCOc1cc(NC(C)=O)ccc1C(=O)OC
inactive: outcome [1] | Potency [2] | outcome [3] | Potency [4] | outcome [5] | Potency [6] | outcome [7] | outcome [8] | outcome [9] | outcome [10]

C[C@@H](O)[C@H]1C(=O)N2C(C(=O)O)=C(SCCN=CN)C[C@H]12
inactive: outcome [1] | Potency [2] | outcome [3] | Potency [4] | outcome [5] | Potency [6] | fluorescence, relative to Rose Bengal [7] -0.493% [at 18.6 µM] | fluorescence, % of fluorescein control [8] -0.19% [at 18.6 µM] | fluorescence, % of triamterene [9] 1.22% [at 18.6 µM] | fluorescence, % of fluorescent control [10] 0.0064% [at 18.6 µM]
